The results in this text go back to PubChem BioAssay (Tox21).

Inconclusive results are not listed. Some compounds were tested as several samples or in several runs, with calls that do not always agree. Calls of active or inactive are those of the source. Unless noted, calls follow the shape of the dose curve; as a rule, active = well fitted curve in the direction sought with a large enough effect in the repeat runs; inconclusive = weak or mixed curves; inactive = no such curve, though single readings can be large; an effect the other way counts as inactive or inconclusive.

Assay [1] is described as follows: qHTS assay to identify small molecule agonists of the peroxisome proliferator-activated receptor delta (PPARd) signaling pathway - cell viability counter screen (AID 743211). Also: nearly all actives have a fitted effect of over 55% in size. Also: potency is read from the fitted curve at half-maximal effect. In short, it runs like this: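 Viability of GeneBLAzer PPARd UAS-bla HEK293H cells was assessed after 17 h compound incubation at 37C, using CellTiter-Glo reagent added after the reporter read and luminescence recorded 30 min later.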

A short description of assay [2]: qHTS assay to identify small molecule antagonists of the peroxisome proliferator-activated receptor delta (PPARd) signaling pathway - cell viability counter screen (AID 743213). Also: nearly all actives have a fitted effect of over 50% in size. Also: potency is read from the fitted curve at half-maximal effect. The method, boiled down: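 In this counter screen, HEK293H cells carrying a UAS-beta-lactamase reporter are co-treated with test compounds and 300 nM L165041 (final) for 17 h at 37 C; cell viability is quantified by CellTiter-Glo luminescence.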
(In general: Quantitative high-throughput screening tests each substance at several concentrations.)

The nature of assay [3]: qHTS assay to identify small molecule agonists of the farnesoid-X-receptor (FXR) signaling pathway - cell viability counter screen (AID 743218). Also: nearly all actives have a fitted effect of over 45% in size. Also: potency is read from the fitted curve at half-maximal effect. The method, boiled down: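 Cytotoxicity counter-screen run in parallel, same wells: FXR-UAS-bla HEK 293T cells dosed 16 h at 37 C, viability read by CellTiter-Glo luminescence after 30 min at room temperature.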
Assay [4] has as its target Bile acid receptor (Homo sapiens) (UniProt Q96RI1). Briefly: qHTS assay to identify small molecule agonists of the farnesoid-X-receptor (FXR) signaling pathway (AID 743220; active = well fitted activation curve with a large enough effect in the signal ratio in the repeat runs, not every such curve was filed as active; the % refers to the signal ratio). The method, boiled down: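 Beta-lactamase reporter under UAS control in GeneBLAzer FXR HEK 293T cells (5000/well) measured with LiveBLAzer FRET substrate after 2 h at room temperature. Compound exposure lasted 16 h at 37C.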

Assay [5] deals with Vitamin D3 receptor (Homo sapiens) (UniProt P11473). Briefly: qHTS assay to identify small molecule agonists of the vitamin D receptor (VDR) signaling pathway (AID 743222; calls by dose curve). In short, it runs like this: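 Quantitative HTS agonist-mode screen: compounds in DMSO were pin-transferred onto VDR-bla cells and incubated 16 h at 37C, 5% CO2. Reporter activity was detected with LiveBLAzer B/G FRET substrate after 2 h at room temperature.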

Assay [6] has as its target Bile acid receptor (Homo sapiens) (UniProt Q96RI1). Put plainly: qHTS assay to identify small molecule antagonists of the farnesoid-X-receptor (FXR) signaling pathway (AID 743217; active = well fitted inhibition curve with a large enough effect in the signal ratio in the repeat runs, not every such curve was filed as active; the % refers to the signal ratio). The method, boiled down:
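Antagonist mode against 50 uM (final) chenodeoxycholic acid stimulation in FXR-bla HEK 293T cells, 16 h at 37 °C. Inhibition detected as reduced beta-lactamase activity via LiveBLAzer B/G FRET fluorescence after 2 h at room temperature.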

Assay [7] has as its target Peroxisome proliferator-activated receptor delta (Homo sapiens) (UniProt Q03181). Briefly: qHTS assay to identify small molecule agonists of the peroxisome proliferator-activated receptor delta (PPARd) signaling pathway (AID 743212; calls by dose curve). The method, boiled down:
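GeneBLAzer PPARd UAS-bla HEK293H cells (beta-lactamase reporter under UAS control), plated and rested 5 h at 37 C, then exposed to compounds in DMSO at 37 C; LiveBLAzer B/G FRET substrate added, 2 h room temperature, fluorescence read.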

Assay [8] has the same target. Put plainly: qHTS assay to identify small molecule antagonists of the peroxisome proliferator-activated receptor delta (PPARd) signaling pathway (AID 743215; active = well fitted inhibition curve with a large enough effect in the signal ratio in the repeat runs, not every such curve was filed as active; the % refers to the signal ratio;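 also: cells stimulated with agonist L165041 at 300 nM final during compound exposure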; also: potency is read from the fitted curve at half-maximal effect). The method, boiled down: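 Inhibition of L165041-driven (300 nM final) PPARd signaling is scored in HEK293H UAS-bla cells. Exposure lasts 17 h at 37 C; beta-lactamase activity is then read by FRET substrate fluorescence after 2 h at room temperature.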

Assay [9] deals with Vitamin D3 receptor (Homo sapiens) (UniProt P11473). Briefly: qHTS assay to identify small molecule antagonists of the vitamin D receptor (VDR) signaling pathway (AID 743223; active = well fitted inhibition curve with a large enough effect in the signal ratio in the repeat runs, not every such curve was filed as active; the % refers to the signal ratio). In short, it runs like this:
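Fluorescence from LiveBLAzer B/G FRET substrate, read after 2 h at room temperature, reflects beta-lactamase reporter activity in VDR-bla cells treated 16 h at 37C with compounds and agonist 1alpha,25-dihydroxyvitamin D3 (3 nM final).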

Assay [10] in a line: qHTS assay to identify small molecule antagonists of the farnesoid-X-receptor (FXR) signaling pathway - cell viability counter screen (AID 743221; active = well fitted cell-killing curve with a large enough effect in the repeat runs, not every such curve was filed as active; also: nearly all actives have a fitted effect of over 50% in size; also: potency is read from the fitted curve at half-maximal effect). The method, boiled down: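 Quantitative HTS of the Tox21 10K library run in parallel with the beta-lactamase reporter read. HEK 293T cells carrying a UAS-driven bla reporter got compound and 50 uM CDCA (final) for 16 h; ATP-based luminescence followed.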

Sequence of Vitamin D3 receptor (Homo sapiens) (P11473 whole entry, looked up): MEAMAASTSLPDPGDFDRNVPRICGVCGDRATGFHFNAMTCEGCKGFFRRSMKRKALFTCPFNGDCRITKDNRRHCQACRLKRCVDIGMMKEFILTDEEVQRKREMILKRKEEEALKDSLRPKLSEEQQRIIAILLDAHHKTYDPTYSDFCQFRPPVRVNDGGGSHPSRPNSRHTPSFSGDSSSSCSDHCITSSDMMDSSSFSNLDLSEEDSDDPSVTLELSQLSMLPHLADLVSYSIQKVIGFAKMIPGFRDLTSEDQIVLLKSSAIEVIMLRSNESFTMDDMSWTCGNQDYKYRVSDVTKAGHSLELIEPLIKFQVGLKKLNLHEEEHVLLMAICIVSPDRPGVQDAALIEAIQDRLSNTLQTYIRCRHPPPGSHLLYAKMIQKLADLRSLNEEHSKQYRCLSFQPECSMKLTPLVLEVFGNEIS
Sequence of Bile acid receptor (Homo sapiens) (Q96RI1 whole entry, looked up): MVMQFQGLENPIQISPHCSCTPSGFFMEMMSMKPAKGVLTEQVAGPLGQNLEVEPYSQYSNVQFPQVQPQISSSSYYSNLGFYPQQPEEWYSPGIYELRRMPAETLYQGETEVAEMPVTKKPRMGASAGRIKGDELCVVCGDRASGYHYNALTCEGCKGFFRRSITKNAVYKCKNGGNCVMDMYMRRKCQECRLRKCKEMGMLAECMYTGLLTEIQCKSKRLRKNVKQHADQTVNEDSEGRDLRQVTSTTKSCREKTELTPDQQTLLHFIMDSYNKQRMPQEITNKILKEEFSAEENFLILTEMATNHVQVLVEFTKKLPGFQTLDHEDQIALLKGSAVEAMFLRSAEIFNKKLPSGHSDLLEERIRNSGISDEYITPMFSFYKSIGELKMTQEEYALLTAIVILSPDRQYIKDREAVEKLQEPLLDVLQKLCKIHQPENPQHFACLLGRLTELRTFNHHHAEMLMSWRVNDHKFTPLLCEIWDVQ
Sequence of Peroxisome proliferator-activated receptor delta (Homo sapiens) (Q03181 whole entry, looked up): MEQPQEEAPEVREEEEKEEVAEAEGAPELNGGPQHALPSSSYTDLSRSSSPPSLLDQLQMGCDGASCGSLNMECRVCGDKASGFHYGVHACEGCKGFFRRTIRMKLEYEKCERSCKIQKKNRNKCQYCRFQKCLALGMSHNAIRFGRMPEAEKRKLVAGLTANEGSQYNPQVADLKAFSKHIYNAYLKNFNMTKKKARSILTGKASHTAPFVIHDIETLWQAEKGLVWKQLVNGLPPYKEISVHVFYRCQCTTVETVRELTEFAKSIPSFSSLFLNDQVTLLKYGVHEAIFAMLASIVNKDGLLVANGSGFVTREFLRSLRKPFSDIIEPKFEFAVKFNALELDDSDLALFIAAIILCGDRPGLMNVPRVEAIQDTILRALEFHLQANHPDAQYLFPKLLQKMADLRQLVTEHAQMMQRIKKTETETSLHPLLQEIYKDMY

Consider `CCCOc1sc(C(=O)N2CCC(c3cc(CN)ccc3F)CC2)c(C)c1Br`, for which the values for the Potency in assay [1], in assay [2] and in assay [3] were 15.9 µM (active), 17.9 µM (active) and 25.2 µM (active), respectively.

In the case of `CCCCCCCCCCOCC(O)CN` (stereo unspecified), the figures for the Potency in [1], in [2] and in assay [3] were 26.6 µM (active), 29.8 µM (active) and 33.5 µM (active), respectively.

Turning to `CC(NCCC(c1ccccc1)c1ccccc1)c1ccccc1` (stereo unspecified), the Potency is 29.8 µM (active) in assay [1], 8.41 µM (active) in assay [2] and 23.7 µM (active) in [3]. The Potency entry in assay [4] and in assay [5] was “inactive” each time.

As to `COC(=O)C1=C(C)NC(C)=C(C(=O)OCCCN2CCC(c3ccccc3)(c3ccccc3)CC2)C1c1cccc([N+](=O)[O-])c1` (stereo unspecified), the Potency in assay [1] is 10.6 µM (active); in assay [3], 11.9 µM (active).

In the case of `COc1cc(C(C)C)c2c(c1)S(=O)(=O)N(COc1cc(=O)n3cccc(OCCN4CCCCC4)c3n1)C2=O`, the Potency result in [1], in assay [6] and in assay [3] was “inactive” throughout.

`CC(C)=C1CC[C@@H](C)CC1=O`: the result in assay [7] was inactive. The Potency entry in assay [2], in [8], in assay [3], in [5] and in assay [9] was “inactive” throughout.

As for `C[C@@H]1CC[C@H]2C(C)(C)[C@H]3C[C@@]12CC[C@@]3(C)O`, the compound was classed as inactive in assay [7]. Besides, the Potency entry in assay [2], in [8], in assay [6] and in assay [10] was “inactive” each time.

Turning to `Oc1ccc(-c2ccc(O)cc2)cc1`, the Potency result in assay [1], in assay [10], in assay [5] and in assay [9] was “inactive” each time.

Take `Nc1ccc2cc3ccc(N)cc3nc2c1`: the Potency result in assay [1] is “inactive”. Further, the Potency in assay [3] was 3.89 µM (active) and inactive.

On to `C=C(C)C(=O)OCCC[Si](Cl)(Cl)Cl`, for which the compound was called inactive in assay [7]. The Potency entry in [2], in assay [8], in [10], in [5] and in assay [9] was “inactive” in each case.

In the case of `O=C(c1ccccc1)c1cc(Cl)ccc1O`, the Potency result in assay [1], in assay [6], in [3], in assay [10] and in assay [5] was “inactive” in each case.

On to `O=C(O)Cc1ccc(OCCNC[C@H](O)c2ccccc2)cc1`, for which the Potency entry in assay [1], in assay [6], in assay [3], in assay [10] and in [9] was “inactive” each time.

Regarding `O=C1NC2CCCCN2C12CCN(CCCN1c3ccccc3CCc3ccc(Cl)cc31)CC2` (stereo unspecified), the Potency in assay [1] was 29.8 µM (active); in assay [8], 29.8 µM (active); in assay [3] it was 23.7 µM (active); in [10], 29.8 µM (active). Further, the Potency entry in [4] and in assay [5] was “inactive” in each case.

For `CCCCNc1c(C(=O)OCC)c(C)nc2c1cnn2CC`, the call in [7] was inactive. In addition, the Potency entry in assay [2], in [8], in assay [3], in assay [10] and in assay [5] was “inactive” in each case.

As to `CCCCCCOc1cc(C)c(O)c(C)c1C`, in assay [7], the result was inactive. Also, the Potency result in assay [2], in [8], in assay [3], in [5] and in [9] was “inactive” throughout.

With `CCc1cccc(C)c1`, the call in [7] was inactive. The Potency entry in assay [2], in assay [8], in assay [6], in [3], in [10] and in [5] was “inactive” each time. Also, the Potency entry in assay [9] is “inactive”.

For the compound `O=C(Nc1ccc(Cl)cc1)Nc1ccc(Cl)c(C(F)(F)F)c1`, the Potency in [1] was 13.3 µM (active); in [8], 26.6 µM (active); in assay [10] it was 16.8 µM (active). Also, the Potency result in assay [4] was “inactive”.

On to `CC(C)(C)c1cc(/C=C2\SC(=N)NC2=O)cc(C(C)(C)C)c1O`, for which the Potency in assay [1] is 21.9 µM (active); in [3] it was 43.6 µM (active).

`CC(C(O)c1ccccc1)N(C)CCOC(c1ccccc1)c1ccccc1` (stereo unspecified): the Potency was 29.8 µM (active) in [1] and 15 µM (active) in [3]. Also, the Potency result in assay [8], in assay [5] and in [9] was “inactive” in each case.

For the compound `CCCCCCCCCCCCCCCC`, the outcome in assay [7] was inactive. Also, the Potency result in [2], in [8], in [3] and in [10] was “inactive” each time.

For the compound `Oc1ccc(-c2ccccc2)c(Cl)c1`, the compound was called inactive in assay [7]. For the same compound, the Potency entry in [2], in assay [8], in assay [3], in assay [10], in assay [5] and in assay [9] was “inactive” each time.

`CN(Cc1cc(Br)cc(Br)c1N)C1CCCCC1`: the outcome in assay [7] was inactive. For the same compound, the Potency result in assay [2] and in assay [8] was “inactive” throughout.

In the case of `C=C(c1ccc(C(=O)O)cc1)c1cc2c(cc1C)C(C)(C)CCC2(C)C`, the figures for the Potency in [1] and in assay [3] were 61.6 µM (active) and 24.5 µM (active), respectively. In addition, the Potency result in assay [10] and in assay [5] was “inactive” in each case.

In the case of `CCC(C)(C)c1cc(O)c(C(C)(C)CC)cc1O`, the call in assay [7] was inactive. The Potency result in [2], in [8] and in assay [5] was “inactive” throughout.

As to `Cc1cn[nH]c1`, the compound was classed as inactive in [7]. In addition, the Potency entry in assay [2], in [8], in assay [3] and in assay [10] was “inactive” each time.

As to `CCCN(CCc1cccs1)[C@H]1CCc2c(O)cccc2C1`, in assay [7], the outcome was inactive. In addition, the Potency result in [2], in [8] and in assay [10] was “inactive” each time.

`CC1=C(/C=C/C(C)=C/C=C/C(C)=C\C=O)C(C)(C)CCC1`: the Potency is 41.3 µM (active) in assay [1] and 46.4 µM (active) in [3].

As to `O=C1c2c(O)ccc([N+](=O)[O-])c2C(=O)c2c([N+](=O)[O-])ccc(O)c21`, the Potency is 12.2 µM (active) in assay [1], 54.4 µM (active) in assay [3] and 43.2 µM (active) in [10].

For `O=C(O)CC(=O)O`, the result in [7] was inactive. The Potency result in [2], in assay [8], in assay [3], in [10], in assay [5] and in assay [9] was “inactive” each time.

As for `CCCC(CC)CCCCCCCN` (stereo unspecified), in assay [7], the outcome was inactive. Also, the Potency result in assay [2], in assay [8], in [3], in [5] and in [9] was “inactive” throughout.

As for `CCCCCCCCCC(=O)N(C)C`, the Potency result in assay [1], in [6], in assay [3], in assay [10], in assay [5] and in [9] was “inactive” in each case.

Consider `SCCCCCCCCS`, for which, in [7], the outcome was inactive. Moreover, the Potency entry in assay [2], in assay [8], in assay [6], in [3], in assay [4] and in [10] was “inactive” each time. In addition, the Potency entry in [5] and in [9] was “inactive” throughout.
